Experimental data: the supplement of paper PMC10849652
The full data set covers some 8,800 targets. This sample favours those with a hit. About 0.5% of all pairs of compound and target were hits.

Key:
Test in all cases: log2 fold change, soluble protein after heating vs DMSO (PISA); higher = thermal stabilisation; K562 lysate, 10 uM; active = over 0.2 and 3.5 SD of the protein, either way, in both replicates (recomputed)
[1] = compound: CS(=O)(=O)CCNCc1ccc(-c2ccc3ncnc(Nc4ccc(OCc5cccc(F)c5)c(Cl)c4)c3c2)o1 [lapatinib]
Method in brief: (§1)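 Pellets of K562 cells were dounce-homogenised in PBS pH 7.4 with 1 mM MgCl2, and the crude extract was held at 1 mg/mL protein for a 30 min treatment with 10 μM compound. Aliquots were heated for 3 min over 48°C-58°C and pooled before NP-40 was added to 0.5% at 4°C. The supernatant from 21,000xg for 90 min was quantified by TMTpro 16plex LC-MS/MS with channel sums equalised. Values are reported from duplicates as log-two fold change in thermal stability relative to solvent controls.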

[2] = compound: CS(=O)(=O)N1CCN(Cc2cc3nc(-c4cccc5[nH]ncc45)nc(N4CCOCC4)c3s2)CC1 [pictilisib]
Method in brief: as §1

[3] = compound: C[C@@H](Oc1cc(-c2cnn(C3CCNCC3)c2)cnc1N)c1c(Cl)ccc(F)c1Cl [crizotinib]
Method in brief: as §1

[4] = compound: C[C@H](C1=CC=C(C=C1)C(=O)NC2=C3C=CNC3=NC=C2)N
Method in brief: as §1

[5] = compound: C[C@H](Nc1ncnc2nc[nH]c12)c1cc2cccc(Cl)c2c(=O)n1-c1ccccc1 [duvelisib]
Method in brief: as §1

[6] = compound: Cc1cc(Nc2cc(CN3CCOCC3)c3nc(C)c(Cc4ccc(Cl)cc4F)n3n2)n[nH]1 [gandotinib]
Method in brief: as §1

[7] = compound: Cc1cc(Nc2cc(N3CCN(C)CC3)nc(Sc3ccc(NC(=O)C4CC4)cc3)n2)n[nH]1 [tozasertib]
Method in brief: as §1

[8] = compound: Cc1ccc(-n2nc(C(C)(C)C)cc2NC(=O)Nc2ccc(OCCN3CCOCC3)c3ccccc23)cc1 [doramapimod]
Method in brief: as §1

[9] = compound: Cc1ccc(NC(=O)c2ccc(CN3CC[C@H](N(C)C)C3)c(C(F)(F)F)c2)cc1Nc1nccc(-c2cncnc2)n1 [bafetinib]
Method in brief: as §1

[10] = compound: Cc1cccc(CC(=O)N2CCc3c2ccc(-c2cn(C)c4ncnc(N)c24)c3F)n1
Method in brief: as §1

[11] = compound: Cc1cn(-c2cc(NC(=O)c3ccc(C)c(Nc4nccc(-c5cccnc5)n4)c3)cc(C(F)(F)F)c2)cn1 [nilotinib]
Method in brief: as §1

[12] = compound: Cc1nc(Nc2n[nH]c3c2CN(C(=O)N[C@H](CN(C)C)c2ccccc2)C3(C)C)c2sccc2n1
Method in brief: as §1

[13] = compound: Cc1nc(Nc2ncc(C(=O)Nc3c(C)cccc3Cl)s2)cc(N2CCN(CCO)CC2)n1 [dasatinib]
Method in brief: as §1

[14] = compound: Cc1ncc(-c2ccnc(Nc3ccc(S(C)(=O)=O)cc3)n2)n1C(C)C
Method in brief: as §1

[15] = compound: Cn1cc(-c2ccc3c(c2)CCN3C(=O)Cc2cccc(C(F)(F)F)c2)c2c(N)ncnc21
Method in brief: as §1

[16] = compound: Cn1cc(CNCC2CCN(c3ncc(C(=O)NO)cn3)CC2)c2ccccc21 [quisinostat]
Method in brief: as §1

[17] = compound: Cn1cncc1[C@@](N)(c1ccc(Cl)cc1)c1ccc2c(c1)c(-c1cccc(Cl)c1)cc(=O)n2C [tipifarnib]
Method in brief: as §1

[18] = compound: NC(=O)Nc1cc(-c2cccc(F)c2)sc1C(=O)N[C@H]1CCCNC1
Method in brief: as §1

[19] = compound: NC(=O)c1cnc(N[C@@H]2CCCC[C@@H]2N)nc1Nc1cccc(-n2nccn2)c1
Method in brief: as §1

[20] = compound: NC1(c2ccc(-c3nc4ccn5c(=O)[nH]nc5c4cc3-c3ccccc3)cc2)CCC1
Method in brief: as §1

Measured: log2 fold change

ABL2 (UniProt P42684)
inactive: [1] -0.053 | [2] -0.029 | [3] 0.367 | [4] -0.216 | [5] 0.079 | [6] 0.228 | [7] 0.273 | [8] -0.04 | [9] 0.439 | [10] 0 | [11] -0.084 | [12] 0.157 | [13] 0.067 | [14] 0.091 | [15] 0.064 | [16] -0.16 | [17] -0.116 | [18] 0.103 | [19] -0.028 | [20] -0.027

ANLN (UniProt Q9NQW6)
inactive: [1] -0.007 | [2] 0.004 | [3] -0.02 | [4] -0.037 | [5] -0.02 | [6] 0.024 | [7] 0.052 | [8] 0.01 | [9] -0.038 | [10] 0.028 | [11] -0.023 | [12] 0.047 | [13] -0.009 | [14] -0.018 | [15] 0.04 | [16] -0.072 | [17] -0.041 | [18] 0.006 | [19] -0.013 | [20] 0.015

ACSL1 (UniProt P33121)
Sequence of UniProt P33121 (P33121 whole entry, looked up): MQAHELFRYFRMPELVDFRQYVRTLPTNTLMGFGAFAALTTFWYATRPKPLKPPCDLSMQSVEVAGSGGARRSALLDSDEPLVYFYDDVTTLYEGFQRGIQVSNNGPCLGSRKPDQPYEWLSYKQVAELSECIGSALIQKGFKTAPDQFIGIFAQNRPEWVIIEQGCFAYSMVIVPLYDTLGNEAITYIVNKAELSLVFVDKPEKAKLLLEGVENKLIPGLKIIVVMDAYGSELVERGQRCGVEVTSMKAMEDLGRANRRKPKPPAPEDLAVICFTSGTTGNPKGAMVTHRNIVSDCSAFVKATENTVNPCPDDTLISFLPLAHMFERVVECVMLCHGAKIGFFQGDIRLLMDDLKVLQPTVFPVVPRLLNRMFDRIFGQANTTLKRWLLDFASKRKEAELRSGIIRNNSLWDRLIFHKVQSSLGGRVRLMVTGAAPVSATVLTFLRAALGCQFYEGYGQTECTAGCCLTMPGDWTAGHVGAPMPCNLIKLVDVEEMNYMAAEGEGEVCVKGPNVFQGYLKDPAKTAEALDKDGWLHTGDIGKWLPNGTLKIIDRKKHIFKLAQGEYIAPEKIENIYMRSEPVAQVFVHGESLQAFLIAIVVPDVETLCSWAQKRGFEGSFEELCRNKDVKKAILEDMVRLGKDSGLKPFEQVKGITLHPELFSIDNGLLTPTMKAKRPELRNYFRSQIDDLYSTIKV
inactive: [1] -0.03 | [2] -0.094 | [3] -0.115 | [4] 0.021 | [5] 0.043 | [6] -0.049 | [7] 0.033 | [8] 0.053 | [9] -0.038 | [10] 0.061 | [11] -0.004 | [12] -0.002 | [13] -0.132 | [14] 0.013 | [15] 0.05 | [16] 0.007 | [17] -0.013 | [18] 0.034 | [19] -0.025 | [20] -0.04

ARHGEF1 (UniProt M0QZR4)
inactive: [1] 0.006 | [2] -0.011 | [3] -0.041 | [4] -0.038 | [5] -0.007 | [6] -0.012 | [7] 0.029 | [8] 0.02 | [9] -0.019 | [10] 0.106 | [11] 0.009 | [12] -0.031 | [13] -0.058 | [14] -0.016 | [15] 0.022 | [16] -0.02 | [17] 0.01 | [18] 0.015 | [19] 0.017 | [20] -0.015

ABI1 isoform 9 (UniProt Q8IZP0)
active: [4] -0.26
inactive: [1] 0.011 | [2] -0.048 | [3] -0.006 | [5] 0.01 | [6] 0.13 | [7] 0.008 | [8] -0.015 | [9] 0.08 | [10] 0.163 | [11] -0.006 | [12] -0.004 | [13] -0.001 | [14] -0.02 | [15] -0.016 | [16] 0.003 | [17] -0.01 | [18] -0.023 | [19] 0.003 | [20] 0.032

ALG13 (UniProt Q9NP73)
inactive: [1] 0.017 | [2] -0.002 | [3] -0.12 | [4] -0.075 | [5] 0 | [6] 0.044 | [7] -0.091 | [8] -0.015 | [9] -0.025 | [10] 0.127 | [11] 0.089 | [12] -0.012 | [13] -0.044 | [14] 0.218 | [15] 0 | [16] -0.067 | [17] -0.036 | [18] -0.004 | [19] 0.028 | [20] -0.009

ARMCX3 (UniProt Q9UH62)
inactive: [1] -0.058 | [2] 0.005 | [3] -0.076 | [4] 0.078 | [5] 0.064 | [6] -0.064 | [7] 0.005 | [8] -0.003 | [9] -0.044 | [10] 0.032 | [11] 0.023 | [12] -0.028 | [13] -0.107 | [14] -0.003 | [15] 0.067 | [16] -0.057 | [17] -0.008 | [18] 0.04 | [19] 0.008 | [20] -0.002

AKR1C2 (UniProt P52895)
Sequence of UniProt P52895 (P52895 whole entry, looked up): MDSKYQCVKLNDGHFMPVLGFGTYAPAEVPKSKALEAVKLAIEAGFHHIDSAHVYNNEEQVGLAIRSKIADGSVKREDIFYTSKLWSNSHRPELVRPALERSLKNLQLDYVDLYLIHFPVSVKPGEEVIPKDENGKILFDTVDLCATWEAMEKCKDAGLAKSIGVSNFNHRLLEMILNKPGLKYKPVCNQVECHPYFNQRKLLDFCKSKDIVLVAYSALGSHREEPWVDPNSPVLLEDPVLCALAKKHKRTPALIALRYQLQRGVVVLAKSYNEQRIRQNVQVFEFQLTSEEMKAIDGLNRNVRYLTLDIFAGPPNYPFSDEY
active: [6] 0.276
inactive: [1] -0.012 | [2] -0.022 | [3] -0.059 | [4] -0.201 | [5] 0.049 | [7] 0.014 | [8] -0.011 | [9] 0.108 | [10] 0.18 | [11] 0.02 | [12] -0.031 | [13] -0.006 | [14] -0.009 | [15] -0.045 | [16] -0.043 | [17] 0 | [18] 0.019 | [19] -0.039 | [20] -0.034

ARHGAP6 (UniProt O43182)
inactive: [1] 0.006 | [2] 0.012 | [3] -0.038 | [4] 0.106 | [5] 0.001 | [6] -0.097 | [7] 0.004 | [8] -0.003 | [9] -0.055 | [10] -0.022 | [11] -0.003 | [12] -0.014 | [13] -0.102 | [14] 0 | [15] 0.052 | [16] -0.019 | [17] 0.02 | [18] 0.034 | [19] -0.025 | [20] -0.039

ARHGAP21 (UniProt Q5T5U3)
Sequence of UniProt Q5T5U3 (Q5T5U3 whole entry, looked up): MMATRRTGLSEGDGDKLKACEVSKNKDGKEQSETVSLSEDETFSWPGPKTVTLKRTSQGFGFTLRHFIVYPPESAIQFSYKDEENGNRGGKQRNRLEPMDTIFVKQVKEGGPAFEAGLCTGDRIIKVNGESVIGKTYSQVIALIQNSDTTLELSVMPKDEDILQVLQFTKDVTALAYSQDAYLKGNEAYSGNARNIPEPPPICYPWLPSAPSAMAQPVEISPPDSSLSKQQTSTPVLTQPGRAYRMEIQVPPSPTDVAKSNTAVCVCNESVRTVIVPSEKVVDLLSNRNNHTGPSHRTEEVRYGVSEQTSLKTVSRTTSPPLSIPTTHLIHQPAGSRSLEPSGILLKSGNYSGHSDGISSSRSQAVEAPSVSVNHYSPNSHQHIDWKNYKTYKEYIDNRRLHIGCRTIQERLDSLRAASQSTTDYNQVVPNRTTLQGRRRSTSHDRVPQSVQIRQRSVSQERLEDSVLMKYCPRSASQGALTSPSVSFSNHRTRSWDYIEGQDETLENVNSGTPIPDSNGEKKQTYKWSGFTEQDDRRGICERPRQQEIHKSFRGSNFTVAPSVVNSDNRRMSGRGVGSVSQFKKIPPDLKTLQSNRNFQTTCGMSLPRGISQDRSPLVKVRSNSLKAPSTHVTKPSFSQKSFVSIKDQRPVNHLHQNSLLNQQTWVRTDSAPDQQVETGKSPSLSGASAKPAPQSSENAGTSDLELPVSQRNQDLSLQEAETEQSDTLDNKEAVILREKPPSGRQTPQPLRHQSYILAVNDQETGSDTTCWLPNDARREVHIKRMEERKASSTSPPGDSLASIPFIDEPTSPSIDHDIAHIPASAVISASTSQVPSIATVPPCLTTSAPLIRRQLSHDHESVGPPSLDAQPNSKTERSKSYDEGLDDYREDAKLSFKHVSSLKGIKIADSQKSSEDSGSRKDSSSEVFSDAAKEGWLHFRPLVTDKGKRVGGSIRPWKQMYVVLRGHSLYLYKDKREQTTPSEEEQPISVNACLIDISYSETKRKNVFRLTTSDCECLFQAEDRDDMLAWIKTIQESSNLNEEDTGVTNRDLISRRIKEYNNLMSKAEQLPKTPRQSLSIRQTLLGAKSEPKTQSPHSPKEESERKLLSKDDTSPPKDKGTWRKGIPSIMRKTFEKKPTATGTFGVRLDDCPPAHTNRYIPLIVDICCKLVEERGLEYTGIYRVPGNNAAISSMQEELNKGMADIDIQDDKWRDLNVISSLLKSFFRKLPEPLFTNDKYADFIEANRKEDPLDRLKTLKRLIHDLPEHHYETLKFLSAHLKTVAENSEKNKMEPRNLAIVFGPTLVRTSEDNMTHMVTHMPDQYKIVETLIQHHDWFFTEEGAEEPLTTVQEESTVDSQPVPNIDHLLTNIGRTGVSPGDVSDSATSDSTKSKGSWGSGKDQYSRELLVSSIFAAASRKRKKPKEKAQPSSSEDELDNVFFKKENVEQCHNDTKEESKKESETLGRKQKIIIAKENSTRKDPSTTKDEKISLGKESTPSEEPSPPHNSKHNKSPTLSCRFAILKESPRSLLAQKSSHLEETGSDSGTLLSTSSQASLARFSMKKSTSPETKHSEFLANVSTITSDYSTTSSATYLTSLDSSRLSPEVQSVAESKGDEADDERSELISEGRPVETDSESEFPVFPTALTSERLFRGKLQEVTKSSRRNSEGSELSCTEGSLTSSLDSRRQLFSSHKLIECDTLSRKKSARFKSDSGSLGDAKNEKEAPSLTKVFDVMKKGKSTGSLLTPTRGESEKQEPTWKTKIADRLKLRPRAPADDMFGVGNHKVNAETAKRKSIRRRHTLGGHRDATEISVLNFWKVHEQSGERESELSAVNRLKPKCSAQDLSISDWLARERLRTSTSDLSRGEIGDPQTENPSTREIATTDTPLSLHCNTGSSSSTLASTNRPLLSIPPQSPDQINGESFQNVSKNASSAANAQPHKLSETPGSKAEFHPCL
inactive: [1] 0.081 | [2] -0.116 | [3] -0.073 | [4] 0.071 | [5] -0.007 | [6] 0.102 | [7] -0.092 | [8] 0.013 | [9] -0.133 | [10] 0.053 | [11] -0.017 | [12] -0.014 | [13] -0.039 | [14] -0.036 | [15] 0.017 | [16] -0.06 | [17] 0.019 | [18] 0.053 | [19] 0.002 | [20] -0.021

APAF1 (UniProt O14727)
Sequence of UniProt O14727 (O14727 whole entry, looked up): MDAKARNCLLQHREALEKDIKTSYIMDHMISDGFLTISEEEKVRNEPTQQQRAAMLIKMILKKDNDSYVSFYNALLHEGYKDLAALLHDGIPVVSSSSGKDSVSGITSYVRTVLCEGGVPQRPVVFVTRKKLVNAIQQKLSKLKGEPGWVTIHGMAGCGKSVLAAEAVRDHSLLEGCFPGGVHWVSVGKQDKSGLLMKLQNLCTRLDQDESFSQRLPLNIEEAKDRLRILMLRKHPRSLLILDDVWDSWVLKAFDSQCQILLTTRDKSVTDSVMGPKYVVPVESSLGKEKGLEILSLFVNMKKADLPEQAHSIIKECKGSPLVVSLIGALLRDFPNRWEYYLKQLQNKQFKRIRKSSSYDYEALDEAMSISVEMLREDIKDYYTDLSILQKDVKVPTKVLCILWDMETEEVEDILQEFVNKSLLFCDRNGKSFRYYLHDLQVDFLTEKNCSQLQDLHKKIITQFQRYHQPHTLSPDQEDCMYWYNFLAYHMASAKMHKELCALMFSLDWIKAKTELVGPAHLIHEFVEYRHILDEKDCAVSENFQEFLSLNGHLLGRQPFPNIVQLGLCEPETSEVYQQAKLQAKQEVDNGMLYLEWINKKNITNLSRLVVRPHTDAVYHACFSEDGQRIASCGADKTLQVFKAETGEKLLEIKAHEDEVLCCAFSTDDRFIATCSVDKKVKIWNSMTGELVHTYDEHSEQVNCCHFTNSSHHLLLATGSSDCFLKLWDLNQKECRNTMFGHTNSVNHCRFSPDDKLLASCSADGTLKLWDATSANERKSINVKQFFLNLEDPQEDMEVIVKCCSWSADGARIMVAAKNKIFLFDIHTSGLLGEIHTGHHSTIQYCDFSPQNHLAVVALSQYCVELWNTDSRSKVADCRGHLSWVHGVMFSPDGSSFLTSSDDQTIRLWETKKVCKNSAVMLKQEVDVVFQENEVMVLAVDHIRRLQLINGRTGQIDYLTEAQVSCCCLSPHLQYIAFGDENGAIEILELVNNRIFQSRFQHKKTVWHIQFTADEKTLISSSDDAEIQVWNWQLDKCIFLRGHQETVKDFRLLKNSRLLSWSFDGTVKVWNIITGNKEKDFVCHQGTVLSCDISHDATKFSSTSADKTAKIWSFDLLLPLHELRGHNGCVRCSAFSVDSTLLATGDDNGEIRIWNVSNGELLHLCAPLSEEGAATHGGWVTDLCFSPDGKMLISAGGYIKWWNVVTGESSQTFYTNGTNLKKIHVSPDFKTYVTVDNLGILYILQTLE
inactive: [1] 0.022 | [2] -0.068 | [3] -0.09 | [4] -0.015 | [5] -0.011 | [6] -0.058 | [7] -0.025 | [8] 0.05 | [9] 0.02 | [10] 0.061 | [11] -0.013 | [12] 0.116 | [13] -0.036 | [14] 0.025 | [15] 0.073 | [16] -0.091 | [17] -0.026 | [18] 0.052 | [19] 0 | [20] 0.026

ABCF3 (UniProt Q9NUQ8)
inactive: [1] -0.019 | [2] 0.006 | [3] -0.033 | [4] 0.02 | [5] 0.018 | [6] -0.075 | [7] 0.063 | [8] 0.011 | [9] -0.062 | [10] 0.017 | [11] -0.025 | [12] 0.014 | [13] -0.053 | [14] 0.001 | [15] 0.044 | [16] -0.04 | [17] -0.003 | [18] 0.012 | [19] 0.011 | [20] -0.062

AIMP1 isoform 2 (UniProt Q12904)
inactive: [1] -0.019 | [2] -0.004 | [3] -0.05 | [4] 0.023 | [5] 0.007 | [6] -0.085 | [7] -0.008 | [8] -0.015 | [9] -0.041 | [10] -0.012 | [11] -0.013 | [12] -0.016 | [13] -0.076 | [14] 0.019 | [15] 0.023 | [16] 0.01 | [17] 0.013 | [18] 0.044 | [19] -0.011 | [20] 0.001

ACSL4 (UniProt O60488)
Sequence of UniProt O60488 (O60488 whole entry, looked up): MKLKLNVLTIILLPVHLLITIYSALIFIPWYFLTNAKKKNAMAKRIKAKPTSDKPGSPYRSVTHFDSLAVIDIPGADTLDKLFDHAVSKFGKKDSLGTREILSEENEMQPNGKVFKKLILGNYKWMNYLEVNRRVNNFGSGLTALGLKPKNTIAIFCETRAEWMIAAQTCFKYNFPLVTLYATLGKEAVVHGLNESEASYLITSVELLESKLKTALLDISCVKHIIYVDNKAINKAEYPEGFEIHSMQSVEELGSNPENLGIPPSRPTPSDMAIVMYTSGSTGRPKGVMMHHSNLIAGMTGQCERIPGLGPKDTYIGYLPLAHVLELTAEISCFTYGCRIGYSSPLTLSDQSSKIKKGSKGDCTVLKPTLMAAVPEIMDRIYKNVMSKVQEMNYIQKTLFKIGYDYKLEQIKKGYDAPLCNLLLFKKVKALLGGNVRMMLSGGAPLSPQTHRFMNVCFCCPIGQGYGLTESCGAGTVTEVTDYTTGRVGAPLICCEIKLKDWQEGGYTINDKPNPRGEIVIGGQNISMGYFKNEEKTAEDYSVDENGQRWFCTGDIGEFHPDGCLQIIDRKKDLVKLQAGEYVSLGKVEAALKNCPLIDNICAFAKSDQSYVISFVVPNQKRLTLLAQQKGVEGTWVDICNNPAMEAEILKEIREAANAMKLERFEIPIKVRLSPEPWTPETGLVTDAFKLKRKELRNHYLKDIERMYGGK
inactive: [1] 0.008 | [2] 0.028 | [3] -0.042 | [4] -0.016 | [5] 0.026 | [6] -0.065 | [7] 0.002 | [8] 0.025 | [9] -0.093 | [10] -0.003 | [11] -0.011 | [12] 0.008 | [13] 0.004 | [14] 0.018 | [15] 0.02 | [16] -0.018 | [17] -0.051 | [18] 0.029 | [19] -0.032 | [20] -0.074

ARL15 (UniProt Q9NXU5)
inactive: [1] -0.001 | [2] 0.097 | [3] 0 | [5] -0.004 | [6] -0.098 | [7] 0.023 | [8] 0.06 | [9] 0.225 | [10] -0.118 | [11] -0.008 | [12] 0.021 | [13] -0.063 | [14] -0.046 | [15] 0.036 | [16] 0.024 | [17] 0.031 | [18] -0.034 | [19] 0.021 | [20] 0.022
active: [4] 0.682

AKAP11 (UniProt Q9UKA4)
inactive: [1] 0.021 | [2] -0.08 | [3] 0.025 | [4] -0.02 | [5] 0.015 | [6] -0.176 | [7] 0.061 | [8] -0.036 | [9] -0.084 | [10] -0.005 | [11] -0.001 | [12] -0.06 | [13] -0.074 | [14] 0.188 | [15] 0.092 | [16] 0.012 | [17] 0.022 | [18] 0.008 | [19] 0.014 | [20] -0.05
